The subject of test [1] is Human papillomavirus type 1a protein E7 (residues 44-93). Put plainly: HPV1a E7 fragment binders on microarrays, primary screen, biochemical, small-molecule microarray, residues 44-93, 635 nm fluorescence (AID 1108).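 Also: E7 fragment applied at 1 µg/mL in TBST for 1 h at 4 C; score combines spot fluorescence with its signal to noise ratio.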 Particulars: small-molecule microarray binding, fluorescence 635 nm; higher = more signal.
Test [2] in a line: modulators of HCV replicon luciferase signal, primary screen, HCV replication inhibitor project, Huh7 cells, luciferase reporter (AID 1109).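 Also: huh7 hepatoma cells harbouring a luciferase neomycin HCV replicon reporter; luciferase luminescence as measure of HCV replicon replication; test concentration not given here.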 Particulars: 48 h, higher = more signal. In general terms: Replicon systems follow genome replication, usually without infectious particles.
Test [3] addresses Left-right determination factor 2 (Homo sapiens) (UniProt O00292). Kind of test: LEFTY2 binders on small-molecule microarrays, primary screen, biochemical, small-molecule microarray, 635 nm fluorescence scan (AID 1110). Particulars: LEFTY2 binding, higher = more signal.
The target in test [4] is Calmodulin-1 (Homo sapiens) (UniProt P0DP23). Kind of test: CALM1 binders on microarrays, EGTA buffer, profiling panel, biochemical, small-molecule microarray, Cy5-labelled CALM1 (AID 1111).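 Also: labelled calmodulin applied in Tris saline Tween buffer holding calcium plus EGTA and DTT.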 Particulars: Cy5-CALM1 binding fluorescence, higher = more signal.
The target is the same in test [5]. Put plainly: calcium-bound CALM1 binders on microarrays, profiling panel, artefact control for SMM control-protein annotation, biochemical, small-molecule microarray, Cy5-labelled CALM1, plus calcium (AID 1112).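 Also: score merges spot fluorescence with signal to noise from triplicate slides.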 Conditions: Cy5-CALM1 binding fluorescence, higher = more signal.
A short description of test [6]: small-molecule microarray binders of probe aWnt5a, primary screen, biochemical, biotinylated probe, 635/667 nm fluorescence (AID 1113).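 Also: score merges 667 nm fluorescence intensity with signal-to-noise per printed feature.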 Particulars: higher = more signal.
Test [7] is described as follows: small-molecule microarray binders of probe aShh, primary screen, biochemical, biotinylated probe, 635/667 nm fluorescence (AID 1114).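 Also: probe is biotin-labelled aShh protein from a stem cell growth factor screen; measures binding of labelled protein to compounds printed on the slide; score merges feature fluorescence at 667 nm with signal-to-noise.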 Conditions: higher = more signal.
The nature of test [8]: small-molecule microarray binders of probe aNog, primary screen, biochemical, biotinylated probe, 635/667 nm fluorescence (AID 1115).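 Also: probe is biotinylated aNog protein used at 0.15 µg/mL for 1 h at 4 C; z-score combines 667 nm fluorescence of each spot with its signal to noise.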 Particulars: higher = more signal.
The target of test [9] is Torsin-1A-interacting protein 1 (Homo sapiens) (UniProt Q5JTV8). Put plainly: LAP1 binders from COS7 cell lysate, primary screen, small-molecule microarray, 635/667 nm fluorescence (AID 1116). Particulars: COS7-hLAP1 lysate binding, 635 nm fluorescence, higher = more signal.
Test [10] deals with Alpha-bungarotoxin (Bungarus multicinctus) (UniProt P60615). Put plainly: alpha-bungarotoxin binders on microarray, profiling panel, artefact control for SMM control protein annotation, biochemical, small-molecule microarray, Alexa647 label, 635/667 nm fluorescence (AID 1117). Particulars: alpha-BTX-A647 binding fluorescence, higher = more signal.

SMILES strings stand for the structures.

Alpha-bungarotoxin (Bungarus multicinctus), sequence (P60615 whole entry, looked up): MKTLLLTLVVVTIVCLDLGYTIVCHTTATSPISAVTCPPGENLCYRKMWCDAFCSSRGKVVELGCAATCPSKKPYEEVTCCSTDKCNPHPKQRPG
Torsin-1A-interacting protein 1 (Homo sapiens), sequence (Q5JTV8 whole entry, looked up): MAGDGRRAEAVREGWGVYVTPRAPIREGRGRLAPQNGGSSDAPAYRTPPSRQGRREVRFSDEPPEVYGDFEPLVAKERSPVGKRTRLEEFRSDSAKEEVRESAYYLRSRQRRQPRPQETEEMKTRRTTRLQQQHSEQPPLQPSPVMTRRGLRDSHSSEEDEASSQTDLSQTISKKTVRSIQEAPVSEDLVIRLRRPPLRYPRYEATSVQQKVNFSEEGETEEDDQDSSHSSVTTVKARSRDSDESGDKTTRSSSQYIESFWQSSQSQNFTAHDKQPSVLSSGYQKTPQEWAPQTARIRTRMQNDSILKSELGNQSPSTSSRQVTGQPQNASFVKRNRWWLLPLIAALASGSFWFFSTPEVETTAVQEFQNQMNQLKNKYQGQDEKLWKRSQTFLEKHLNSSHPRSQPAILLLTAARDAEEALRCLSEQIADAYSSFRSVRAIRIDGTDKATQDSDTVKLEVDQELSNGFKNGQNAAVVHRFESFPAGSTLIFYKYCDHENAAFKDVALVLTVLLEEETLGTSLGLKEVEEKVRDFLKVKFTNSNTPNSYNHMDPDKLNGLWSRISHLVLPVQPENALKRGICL
Left-right determination factor 2 (Homo sapiens), sequence (O00292 whole entry, looked up): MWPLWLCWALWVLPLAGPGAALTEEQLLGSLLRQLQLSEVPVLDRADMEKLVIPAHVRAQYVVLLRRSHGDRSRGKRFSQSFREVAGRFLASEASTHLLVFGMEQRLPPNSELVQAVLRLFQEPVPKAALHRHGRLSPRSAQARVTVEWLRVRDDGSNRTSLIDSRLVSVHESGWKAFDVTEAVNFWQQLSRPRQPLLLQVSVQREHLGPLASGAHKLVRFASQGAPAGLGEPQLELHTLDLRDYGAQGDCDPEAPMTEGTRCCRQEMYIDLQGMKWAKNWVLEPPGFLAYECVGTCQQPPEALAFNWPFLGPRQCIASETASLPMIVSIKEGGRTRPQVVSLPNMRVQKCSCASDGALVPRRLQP

Regarding `CN(C)CCCCNC(=O)[C@H]1C[C@H]2C(=O)N[C@@H](Cc3ccccc3)C(=O)N2[C@H]1c1cccc(OCCO)c1`, the composite z-score is -1.49 in test [1]; 0.0071 in test [3]; -0.545 in test [4]; 0.0005 in [5]; -0.217 in test [6]; 0.251 in [7]. Further, the composite z-score in test [8] is -0.338; in test [9] it was 0.0886; in [10], 0.336. The z-score in test [2] was -0.251.

Take `O=C1N(Cc2ccccc2)c2ccccc2[C@H]2OC(c3ccc(OCCCO)cc3)=N[C@@]12Cc1ccccc1`: the composite z-score is 1.03 in test [1]; -0.116 in [3]; 0.244 in test [4]; -0.0364 in test [5]; 0.067 in test [6]; 1.06 in [7]. Besides, the composite z-score in test [8] amounted to 0.798; in test [9] it was 0.498; in test [10], 1.81. For the same compound, the z-score in [2] was -2.48.

On to `CC(c1ccccc1)C(O)C1C=CC2C(=O)N(c3ccccc3)C(=O)C2N1Nc1ccc(C#N)cc1` (stereo not given), for which the composite z-score in [1] turned out to be 1.41; in test [3], 0.8; in test [4] it was 1.52; in [5], 0.253; in [6] it was 0.216; in test [7], 0.156. In addition, the results for the composite z-score in [8], in test [9] and in test [10] were 1.45, 1.8 and 1.39, respectively. This compound returned a z-score in test [2] of -0.354.

`CC(C)(C)OC(=O)CC[C@]1(C(=O)N2CCOCC2)N=C(c2ccc(OCCCO)cc2)O[C@H]1c1ccccc1CN=[N+]=[N-]`: the composite z-score in test [1] was 1.36; in [3], -0.457; in [4], 1.27; in [5], 0.15; in [6] it was -0.0221; in [7], -0.141. For the same compound, the composite z-score in test [8] came to 1.92; in [9], 2.38; in test [10], 1.68. In [2], this compound registered a z-score of -0.229.

For the compound `COCCOC(=O)N1C(=O)[C@@]2(c3ccccc31)[C@H](C(N)=O)[C@H]1C(=O)O[C@H](c3ccccc3)[C@H](c3ccccc3)N1[C@@H]2c1ccc(OCCO)cc1`, the composite z-score is 1.45 in test [1]; 0.234 in [3]; 0.68 in test [4]; -0.183 in test [5]; -0.063 in [6]; 0.0723 in [7]. Besides, the composite z-score in test [8] was -0.0161; in test [9] it was 0.905; in test [10] it was 1.37. In test [2], this compound registered a z-score of -1.09.

With `[N-]=[N+]=NCc1ccccc1[C@H]1OC(c2ccc(OCCCO)cc2)=N[C@@]1(Cc1ccccc1)C(=O)N1CCOCC1`, the composite z-score in [1] was 1.06; in test [3], 0.335; in test [4], 1.48; in test [5], 0.779; in [6], 0.186; in test [7], -0.226. For the same compound, the composite z-score in [8] is -0.461; in test [9] it was 1.43; in [10], 1.28. Further, the z-score in [2] was -2.31.

For the compound `COc1ccc(NN2C(C(O)c3ccc(OC)cc3)C=CC3C(=O)N(C4CCCCC4)C(=O)C32)cc1` (stereo not given), the composite z-score is 1.2 in test [1]; 0.318 in test [3]; 0.566 in test [4]; -0.366 in [5]; 0.0357 in test [6]; 0.191 in test [7]. The composite z-score in [8] was determined as 0.571; in [9], 0.53; in test [10], 1.08. This compound also came in with a z-score in test [2] of -1.02.

Turning to `CN1C=C(C(=O)OCCS(C)(=O)=O)C(C(=O)OCCS(C)(=O)=O)=CC(CCCO)=CC1c1ccc(CN2CCCC2)cc1` (stereo not given), the composite z-score in [1] is 1.45; in test [3], 0.595; in [4], 0.693; in test [5], -0.551; in test [6] it was -0.0087; in test [7] it was 0.261. Besides, the values for the composite z-score in test [8], in test [9] and in [10] were 0.827, 0.51 and 0.745, respectively. In test [2], this compound registered a z-score of -1.36.

For `Cc1c(-c2ccc(-c3ccc(Cl)c(Cl)c3)o2)nc(-c2ccccc2)c2c1CO[Si]2(C(C)C)C(C)C`, the composite z-score in test [1] was 0.296; in test [3], -0.487; in test [4], -0.179; in [5], -0.0727; in test [6], -0.113; in test [7], 0.0326. Further, the composite z-score in [8] is -0.103; in [9] it was 0.125; in test [10], -0.0982. The same compound had a z-score in [2] of -0.403.

On to `COc1ccc([Si](C)(C)[C@H]2[C@H](CCO)O[C@@]3(C(=O)N(Cc4ccc(N5CCOC5=O)cc4)c4ccccc43)[C@@H]2C)cc1`, for which the composite z-score in test [1] is 1.11; in test [3], -0.284; in test [4], 0.854; in test [5] it was 0.455; in test [6], -0.12; in test [7], 0.151. Moreover, the composite z-score stood at 0 in [8], 0.248 in [9] and 0.93 in test [10]. This compound also gave a z-score in [2] of -3.71.

With `COCCOC(=O)N1C(=O)[C@@]2(c3cc(C#Cc4ccc(OC)cc4)ccc31)[C@H](c1ccc(OCCO)cc1)N1[C@H](c3ccccc3)[C@H](c3ccccc3)OC(=O)[C@H]1[C@@H]2C(=O)N1CCCCCCC1`, the composite z-score turned out to be 1.35 in test [1]; 0.954 in [3]; 2.27 in test [4]; 1.21 in [5]; 0.777 in test [6]; 2.23 in test [7]. Also, the figures for the composite z-score in test [8], in [9] and in [10] were 3.67, 3.66 and 1.99, respectively. For the same compound, in test [2], the z-score is -0.891.

As to `COC(=O)C1=CC(CCCO)=CC(C2CC2)N(Cc2cccc(OC(F)(F)F)c2)C=C1C(=O)OC` (stereo not given), the composite z-score in test [1] was 1.43; in [3], -0.724; in test [4], 0.302; in test [5], 0.364; in [6], 0.0077; in [7], -0.0035. The composite z-score is 0.374 in test [8], -0.302 in test [9] and 0.0939 in [10]. The z-score in test [2] is -1.46.

As for `CCCCC(=C=CC[C@@H](O)c1ccc(OCCO)cc1)C[C@@H](O)c1ccccn1`, the composite z-score is -0.0715 in [1]; 0.288 in test [3]; 0.421 in test [4]; 0.0751 in test [5]; -0.0685 in test [6]; 0.0611 in test [7]. The composite z-score in test [8] was determined as 0.157; in [9] it was 0.642; in [10] it was 0.0829. This compound also showed a z-score in test [2] of -1.49.

As for `COCCOC(=O)N1C(=O)[C@@]2(c3cc(C#CC4=CCCCC4)ccc31)[C@H](C(=O)N1CCN(c3ncccn3)CC1)[C@H]1C(=O)O[C@H](c3ccccc3)[C@H](c3ccccc3)N1[C@@H]2c1ccccc1OCCO`, the composite z-score is 1.38 in test [1]; 0.419 in test [3]; 0.936 in test [4]; 0.473 in test [5]; -0.0778 in test [6]; -0.19 in test [7]. For the same compound, the composite z-score in [8] was -0.0845; in test [9], 0.961; in [10], 0.903. For the same compound, the z-score in test [2] is -1.9.

Turning to `Cc1ccc(S[C@]2(C(=O)NCCCN(C)C)CC(=O)N(Cc3ccccc3Cl)[C@@H]2c2ccc(CO)cc2I)cc1`, the composite z-score in [1] was -0.177; in [3], -1.7; in test [4], 0.0681; in test [5] it was 0.283; in test [6] it was -0.1; in [7] it was -0.0681. Further, the composite z-score in [8] came out at 0.692; in test [9] it was 0.49; in [10] it was 2.46. The same compound showed a z-score in test [2] of -1.55.

(Values after PubChem BioAssay.)
